This is part of a sample that, as a whole, favours compounds with a hit. Of some 83,000 tested, about 20% had one in any assay.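 Single-dose data. Exposure time 48 hours. Values below 10 considered active.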 Values without a mark were called inactive. The source made the active and inactive calls.

Some test systems named below: SR leukemia; RPMI-8226 leukemia; OVCAR-8 ovarian; OVCAR-5 ovarian; OVCAR-4 ovarian; SK-OV-3 ovarian; IGROV1 ovarian; OVCAR-3 ovarian; HS 578T breast; NCI/ADR-RES ovarian; T-47D breast; BT-549 breast; MDA-MB-435 melanoma; SW-620 colon; MCF7 breast; HCT-116 colon; HCC-2998 colon; KM12 colon.
What all share (experiment): NCI-60 one-dose screen, 48 h (100 = growth as untreated, 0 = no growth, -100 = all killed)
Settings in all cases: 10 µM unless noted

In the case of `CC(=O)Nc1ccccc1-c1nc2ccccc2s1`, the growth in the assay on SR leukemia was 110%; in the assay on RPMI-8226 leukemia, 113%; in the assay with OVCAR-8 ovarian it was 103%; in the assay with OVCAR-5 ovarian, 102%; in the assay with OVCAR-4 ovarian it was 97.4%; with SK-OV-3 ovarian, 108%. Further, the growth is 101% in the assay with IGROV1 ovarian; 112% with OVCAR-3 ovarian; 106% with HS 578T breast; 98.5% in the assay with NCI/ADR-RES ovarian; 99.3% in the assay with T-47D breast; 102% in the assay on BT-549 breast. The growth in the assay with MDA-MB-435 melanoma is 98.8%; with SW-620 colon, 107%; in the assay with MCF7 breast, 97.6%; with HCT-116 colon, 95.3%; with HCC-2998 colon it was 99.7%; in the assay with KM12 colon, 105%.

As for `OCC(Nc1ncnc2ccc(-c3cnc4cnccn34)cc12)c1ccccc1` (centres undefined), the growth in the assay with SR leukemia is 73.5%; in the assay with RPMI-8226 leukemia, 62.5%; with OVCAR-8 ovarian, 79.7%; in the assay on OVCAR-5 ovarian it was 83.8%; in the assay on OVCAR-4 ovarian, 63.7%; in the assay with SK-OV-3 ovarian, 80.9%. Further, the growth in the assay with IGROV1 ovarian is 39.1%; with OVCAR-3 ovarian, 71.9%; in the assay with HS 578T breast, 84.1%; with NCI/ADR-RES ovarian it was 90.3%; in the assay with T-47D breast, 28.4%; in the assay on BT-549 breast, 76.2%. Besides, the growth is 90% with MDA-MB-435 melanoma; 105% in the assay with SW-620 colon; 60.9% in the assay on MCF7 breast; 79.3% in the assay on HCT-116 colon; 82.9% in the assay with HCC-2998 colon; 80.9% with KM12 colon.

With `COc1cc2oc(-c3cccc(NC(=O)[C@@H](N)C(C)C)c3)cc(=O)c2c(OC)c1OC`, the growth was 76.9% in the assay with SR leukemia; 88.2% in the assay with RPMI-8226 leukemia; 99% with OVCAR-8 ovarian; 103% in the assay with OVCAR-5 ovarian; 107% in the assay with OVCAR-4 ovarian; 104% with SK-OV-3 ovarian. Besides, the growth in the assay with IGROV1 ovarian was 103%; with OVCAR-3 ovarian it was 108%; in the assay on HS 578T breast it was 112%; in the assay on NCI/ADR-RES ovarian, 107%; with T-47D breast it was 87.3%; with BT-549 breast it was 104%. The growth was 109% in the assay with MDA-MB-435 melanoma; 105% in the assay with SW-620 colon; 92.9% in the assay on MCF7 breast; 98.6% in the assay with HCT-116 colon; 109% in the assay on HCC-2998 colon; 101% in the assay on KM12 colon.

For the compound `COc1ccc(-c2cnc(NC(=O)CCCCCCNC(=O)C(O)(O)C(F)(F)F)s2)cc1`, the growth in the assay with SR leukemia was 13.2%; in the assay on RPMI-8226 leukemia it was 14%; with OVCAR-8 ovarian it was -3.57% (active); with OVCAR-5 ovarian, 4.6% (active); in the assay on OVCAR-4 ovarian, -9.83% (active); with SK-OV-3 ovarian, -19.3% (active). Moreover, the growth with IGROV1 ovarian is -18.7% (active); in the assay on OVCAR-3 ovarian, -50.6% (active); in the assay on HS 578T breast, 9.86% (active); with NCI/ADR-RES ovarian, -2.38% (active); with T-47D breast it was 0.87% (active); with BT-549 breast it was -11.9% (active). Moreover, the growth with MDA-MB-435 melanoma is 5.55% (active); in the assay with SW-620 colon it was 0.251% (active); in the assay with MCF7 breast, 7.73% (active); with HCT-116 colon, -9.91% (active); in the assay with HCC-2998 colon it was -46.5% (active); in the assay on KM12 colon, -47.8% (active).

Turning to `O=S(=O)(NCCCNc1nccc(-c2[nH]c(-c3ccccc3)nc2-c2ccc(F)c(O)c2)n1)c1ccc(C(F)(F)F)cc1`, the growth in the assay on SR leukemia is 1.01% (active); in the assay on RPMI-8226 leukemia it was 16.2%; with OVCAR-8 ovarian, 69.7%; with OVCAR-5 ovarian it was 136%; with OVCAR-4 ovarian, 67.8%; in the assay on SK-OV-3 ovarian, 78.4%. Also, the growth in the assay with IGROV1 ovarian was 63.1%; in the assay with OVCAR-3 ovarian, 33.6%; in the assay on HS 578T breast it was 48.9%; in the assay on NCI/ADR-RES ovarian, 89%; with T-47D breast it was 50.7%; in the assay on BT-549 breast, 55.9%. Further, the growth in the assay with MDA-MB-435 melanoma is -40.6% (active); with SW-620 colon it was 59.8%; in the assay on MCF7 breast, 7.95% (active); in the assay with HCT-116 colon it was 19.1%; in the assay on HCC-2998 colon, 97.8%; in the assay on KM12 colon, 36.6%.

With `Cc1ccc(NC(=O)Nc2nc3ccc([N+](=O)[O-])cc3s2)cc1`, the growth with SR leukemia is 20.3%; in the assay with RPMI-8226 leukemia, 2.09% (active); in the assay with OVCAR-8 ovarian, 12.8%; in the assay with OVCAR-5 ovarian it was 10.3%; in the assay with OVCAR-4 ovarian it was -6.09% (active); with SK-OV-3 ovarian it was -12.4% (active). For the same compound, the growth was 16.8% in the assay with IGROV1 ovarian; -0.465% (active) in the assay with OVCAR-3 ovarian; 15.2% in the assay on HS 578T breast; 2.65% (active) in the assay on NCI/ADR-RES ovarian; -22.3% (active) with T-47D breast; -9.82% (active) in the assay on BT-549 breast. In addition, the growth in the assay with MDA-MB-435 melanoma is -7.46% (active); in the assay with SW-620 colon, 8.56% (active); with MCF7 breast, 2.35% (active); in the assay with HCT-116 colon, 1.1% (active); in the assay with HCC-2998 colon, 6.19% (active); in the assay with KM12 colon, -3.91% (active).

For `COc1ccc(NC2=C(Br)C(=O)C(C)=C(C)C2=O)cc1OC`, the growth is 71.2% in the assay with SR leukemia; 70.8% in the assay on RPMI-8226 leukemia; 96% in the assay with OVCAR-8 ovarian; 121% with OVCAR-5 ovarian; 14.1% in the assay with OVCAR-4 ovarian; 83.8% in the assay on SK-OV-3 ovarian. The growth with IGROV1 ovarian was 86%; in the assay with OVCAR-3 ovarian, 107%; in the assay on HS 578T breast, 97.6%; with NCI/ADR-RES ovarian, 97.3%; with T-47D breast, -8.45% (active); in the assay with BT-549 breast it was 112%. For the same compound, the growth is 102% in the assay with MDA-MB-435 melanoma; 107% in the assay on SW-620 colon; 72.1% with MCF7 breast; 90.7% with HCT-116 colon; 102% in the assay on HCC-2998 colon; 59.2% in the assay with KM12 colon.

As for `CC1=C(C)C(=O)C(Nc2cccc(C(=O)OC(C)(C)C)c2)=CC1=O`, the growth with SR leukemia is 81.8%; in the assay with RPMI-8226 leukemia, 75.8%; in the assay on OVCAR-8 ovarian it was 82.2%; in the assay with OVCAR-5 ovarian, 98.3%; in the assay with OVCAR-4 ovarian, 34.9%; with SK-OV-3 ovarian, 90.5%. The growth in the assay with IGROV1 ovarian is 72.9%; with OVCAR-3 ovarian it was 6.18% (active); with HS 578T breast it was 79.4%; in the assay with NCI/ADR-RES ovarian, 76%; with T-47D breast it was 65%; in the assay with BT-549 breast, 82.6%. Besides, the growth with MDA-MB-435 melanoma is 87.1%; with SW-620 colon, 94.8%; in the assay on MCF7 breast, 46%; in the assay with HCT-116 colon it was 75.2%; in the assay on HCC-2998 colon, 103%; in the assay on KM12 colon, 88.7%.
